Values joined by “and” are separate entries in the source; they are usually repeats but may differ in a detail not shown here. Equal entries are not always repeated. Screen size: about 75,000 compounds; about 5,700 (7.6%) were called active. Inconclusive results (about 7%) are left out. Calls follow the shape of the dose curve; as a rule, active = well fitted inhibition curve with a large enough effect; inconclusive = small, poorly fitted or top-dose-only effect; inactive = no such curve, though single readings can be large or run the other way. The list comes from a sample in which actives are over-represented; it also holds similar structures and randomly drawn compounds.
biological target: 3-hydroxyacyl-CoA dehydrogenase type-2 (Homo sapiens) (UniProt Q99714); experiment: qHTS Assay for Inhibitors of HSD17B4, hydroxysteroid (17-beta) dehydrogenase 4; details: recombinant HSD17B10, NADH fluorescence kinetic; series mostly up to 57.1 µM; activity change, negative = inhibition: at the top concentration;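 also: the protocol describes HADH2 (HSD17B10) and not the HSD17B4 of the title; nearly all actives have a fitted effect of over 70% in size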
Procedure, shortened: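 His-tagged E. coli-expressed HADH2 at 20 nM in 100 mM Tris-HCl pH 9.0 with 0.01 % Tween-20, preincubated 15 min with compound at room temperature. Reaction with 1 mM NAD+ and 90 uM beta-hydroxybutyryl coenzyme A; NADH fluorescence (360/450 nm) read kinetically over 4 min, last minus first point.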
% is scaled to controls: 0 for no effect and ±100 for the full control effect; potency is read from the fitted curve at half-maximal effect.

Structure (SMILES)	activity change, negative = inhibition	Potency
CCOc1ccc2[nH]c(=O)c(C(c3nnnn3CCOC)N3CCOCC3)cc2c1 (configuration not stated)	–	10 µM (active)
c1coc(-c2nc3nc4ccccc4n3nc2-c2ccco2)c1	-11.6% (inactive)	–
COCC(C)N=CC1=C(O)CC(C)(C)CC1=O (configuration not stated)	1.61% (inactive)	–
CN(C)C(=O)/N=N\C(=O)N(C)C	-21.2% (inactive)	–
C=C(C)Cn1c(SCC(=O)NCc2ccco2)nc2sc3c(c2c1=O)CCC3	4.01% (inactive)	–
CC(=O)N(CC1CCCO1)C1(C(=O)NC2CCCC2)CCCCC1 (configuration not stated)	11.9% (inactive)	–
O=c1ccc2cc(S(=O)(=O)N3CCN(c4ccccc4)CC3)ccc2o1	10.5% (inactive)	–
CCOc1ccc2nc(SC(CC)C(=O)Nc3cc(C)on3)sc2c1 (configuration not stated)	10.9% (inactive)	–
CCOC(=O)N1CCN(C(=O)c2ccc3nc4cc(Cl)ccc4c(=O)n3c2)CC1	–	1 µM (active)
COc1cccc(C2/C(=C(/O)c3ccncc3)C(=O)C(=O)N2CCCN(C)C)c1 (configuration not stated)	-1.78% (inactive)	–
CCn1c(COc2cccc(OC)c2)nnc1SCC(=O)N1CCOCC1	-0.496% (inactive)	–
Cc1nc2cnc(N3CCNCC3)nc2n(CCc2ccccc2)c1=O	–	25.1 µM (active)
CC(C)(C)NC(=O)NC(=O)COC(=O)Cn1c(C(F)(F)F)nc2ccccc21	6.12% (inactive)	–
CC(=O)Oc1ccc2c(C)c(CC(C)O)c(=O)oc2c1 (configuration not stated)	–	2 µM (active)
CC(=O)OCC1OC(C#Cc2ccccc2Cl)C=CC1OC(C)=O (configuration not stated)	-6.58% [at 11.4 µM] (inactive)	–
O=C1CC(c2cccc(Br)c2)C2=C(CCCC2=O)N1 (configuration not stated)	11.3% (inactive)	–
CCOC(=O)c1[nH]c2ccc(OC)cc2c1NC(=O)N1CCOCC1	–	25.1 µM (active)
Nc1nc2[nH]c(=O)c(=O)[nH]c2c(=O)[nH]1	-3.46% (inactive)	–
Cn1c(NC(=O)c2ccc3c(c2)OCO3)cc(=O)n(C)c1=O	-13.5% (inactive)	–
COc1ccc2[nH]c3ccc(OC)cc3c2c1	–	25.1 µM (active)
CC(C)=CCC/C(C)=C/CC/C(C)=C/CC/C(C)=C/CO	-7.07% (inactive)	–
O=C(Nc1ccc2c(c1)OCCO2)C1CCCN(c2ncccn2)C1 (configuration not stated)	1.15% (inactive)	–

Structure (SMILES)	activity change, negative = inhibition	Potency
O=C(COc1ccccc1F)NC1CC1	12.2% (inactive)	–
Cc1cccc(CNc2ccnc(-c3cccnc3)n2)c1	-10.9% (inactive)	–
Cc1ccc(-n2ncc3c(N4CCN(c5ccc(F)cc5)CC4)ncnc32)c(C)c1	-2.46% (inactive)	–
O=C(O)c1nn(-c2ccc(Cl)cc2)c2c1C(=O)c1ccccc1C2=O	-2.81% [at 11.4 µM] (inactive)	–
Cc1cc(NS(=O)(=O)c2ccccc2)no1	3.57% (inactive)	–
CN1CCCC1CCO[C@@](C)(c1ccccc1)c1ccc(Cl)cc1 (some centres not stated)	-1.15% (inactive)	–
Cc1csc(-c2nc3ccccc3n2C)n1	–	31.6 µM (active)
CC(=O)OCC(COC(C)=O)OC(C)=O	3.21% (inactive)	–
Cc1ccccc1C(=O)NCCN=C1NS(=O)(=O)c2ccccc21	-2.36% (inactive)	–
CC[C@H](c1ccccc1)c1cc(C(C)(C)C)cc(C(C)(C)C)c1O	-3.63% [at 11.4 µM] (inactive)	–
COc1ccccc1OCCNCC(O)COc1cccc2[nH]c3ccccc3c12 (configuration not stated)	2.94% (inactive)	–
Cc1cc(C)c2nc3c(c([C@H](O)[C@@H]4CCCCN4)c2c1)CC/C3=C/c1ccc(Cl)cc1	9.81% [at 11.4 µM] (inactive)	–
Cc1ccc2cccc(O)c2[n+]1[O-]	-28.9% (inactive)	–
CN1CCN(Cc2nc3c(c(=O)n(C)c(=O)n3C)n2Cc2cccc3ccccc23)CC1	2.52% (inactive)	–
CCCc1[nH]nc2c1C(C1CC=CCC1)C(C#N)=C(N)O2 (configuration not stated)	-17.4% (inactive)	–
O=C(C(Cc1ccccc1)n1cccc1)N1CCN(C2CCCCC2)CC1 (configuration not stated)	-2.66% (inactive)	–
COCCCNC(=O)COc1cc(C)c(Cl)c(C)c1	0.176% (inactive)	–
Cc1ccc2nc(-c3ccccc3)cc(C(=O)O)c2c1	-22.3% (inactive)	–
CO[C@H]1COC(=O)C/C=C\[C@H](C)COC(=O)[C@@H](OCc2ccccc2)/C=C\[C@@H]1C	-3.84% [at 11.4 µM] (inactive)	–
O=C(COC(=O)CCC(=O)c1cccs1)NCc1ccco1	–	25.1 µM (active)
CC/C(=N\O)C(C)(C)/[N+]([O-])=C/c1ccc(Br)cc1	15.6% (inactive)	–
CC(=O)OCC(=O)[C@@]1(O)CCC2C3CCC4=CC(=O)CC[C@@]4(C)[C@]3(F)C(O)C[C@]21C (some centres not stated)	0.147% (inactive)	–

Structure (SMILES)	activity change, negative = inhibition	Potency
C=CCn1c(N)c(C(=O)OCC(C)C)c2nc3ccccc3nc21	–	31.6 µM (active)
CNC(=O)C1(C)C=CC2(CCCCC2)N1C(C)=O (configuration not stated)	5.61% (inactive)	–
CC1CCN(c2nc3c(c(=O)[nH]c(=O)n3C)n2CCCc2ccccc2)CC1	8.8% (inactive)	–
CC1=C(C(=O)Nc2ccccc2)C(c2cccs2)C(C#N)=C(SCC#N)N1 (configuration not stated)	–	31.6 µM (active)
CC1(C)CC(=O)C(C=NCc2cccnc2)=C(O)C1	–	inactive
COc1ccc(C(=O)n2nc(-c3ccc(Cl)cc3)nc2N)cc1OC	-5.6% (inactive)	–
CCCCc1cc(=O)oc2cc(C)cc(OCc3nn[nH]n3)c12	–	31.6 µM (active)
COC(=O)[C@@]1(Cc2ccc(OC)cc2)[C@H]2c3cc(C(=O)N4CCCC4)n(Cc4ccc(OC(F)(F)F)cc4)c3C[C@H]2CN1C(=O)c1ccccc1	14.2% (inactive)	–
CCOC(=O)CSC1=C(C#N)C(c2sccc2C)CC(=O)N1 (configuration not stated)	14.8% (inactive)	–
COC(=O)C1=C(C)N(Cc2ccccc2)C2=C3C(=O)N(c4ccccc4)C(=O)C3[C@@](O)(C(=O)OC)C(=O)N2C1c1ccccc1 (some centres not stated)	6.04% [at 11.4 µM] (inactive) and 0.0692% [at 11.4 µM] (inactive)	–
CCN(CC)C(=O)c1sc(NC(=O)c2ccco2)c(C#N)c1C	-17.2% (inactive)	–
O=C(COc1ccc2c3c(c(=O)oc2c1)CCC3)NC1CCCCC1	–	31.6 µM (active)
O=S(=O)(c1ccccc1)N1CCC2(CC1)CN(Cc1nccs1)C2	6.63% (inactive)	–
C=CCSc1nnc(Cn2c(=O)sc3ccccc32)n1C	7.1% (inactive)	–
Cc1cc(NC(=O)COC(=O)c2ccc(F)c(S(=O)(=O)N3CCOCC3)c2)no1	0.59% (inactive)	–
Cn1cc(-c2nc3cncnc3n(-c3ccccc3)c2=O)c2ccccc21	6.28% (inactive)	–
CCOC(=O)c1cnc(SCC(=O)NCc2ccco2)nc1N	-6.87% (inactive)	–
O=c1cc(Cn2nnc(-c3ccc(Cl)cc3)n2)nc2sccn12	-10.6% (inactive)	–
CCC1CCCCN1CCNS(=O)(=O)c1ccc2c(c1)CCN2C(C)=O (configuration not stated)	7.62% (inactive)	–
CCn1nnc(NC(=O)c2c(OC)cccc2OC)n1	6.62% (inactive)	–
Fc1ccc2nc(Nc3nc4c(s3)CCCC4)sc2c1	–	25.1 µM (active)
CC(=O)CC(C)C	5.18% (inactive)	–

Structure (SMILES)	activity change, negative = inhibition	Potency
COc1ccc(C(=O)N2CCC3(CCCN(C(c4ccccc4)c4ccccc4)C3)CC2)cc1	1.82% (inactive)	–
COc1ccc(C(=O)CSc2nnc(COc3ccccc3)n2Cc2ccco2)cc1	-21.4% (inactive)	–
CC1Cn2c(nnc2-c2cccs2)S1 (configuration not stated)	-1.46% (inactive)	–
CCCn1nnc2sc3c(c2c1=O)CCC(C)C3 (configuration not stated)	-2.75% (inactive)	–
Cc1ccc2c(C(=O)CN3CCCC3)c(C)[nH]c2c1	0.156% (inactive)	–
O=C1NC(=O)[C@@](Cc2ccccc2)(c2cccnc2)N1	-1.35% [at 11.4 µM] (inactive)	–
CCOC(=O)N1CCN(C(=O)c2cc3c(-c4ccc(Cl)cc4)nn(C)c3s2)CC1	5.07% (inactive)	–
CCCCOc1ccc(NC(=O)CSCC(=O)OCC)cc1	1.87% (inactive)	–
COc1cccc(-n2cc3c(c2-c2ccccc2)c(=O)n(C)c(=O)n3C)c1	-18.6% (inactive)	–
COc1cccc(-c2nc3cc(C)ccc3o2)c1	–	25.1 µM (active)
COCCCNC(=O)c1c(F)c(F)c(F)c(F)c1F	-7.25% (inactive)	–
O=c1cccc(-c2ccc(Br)cc2)o1	-12% (inactive)	–
CCCCn1nnnc1NCc1cc(OC)c(OC)c(OC)c1	13.8% (inactive)	–
CC1CCCCC1NC(=O)CSc1nnc(N)s1 (configuration not stated)	-0.695% (inactive)	–
CC(=O)c1c(N2CCOCC2)nc(=S)n(Cc2ccccc2)c1C	6.31% (inactive)	–
CCN(CC)S(=O)(=O)c1cccc(C(=O)Nc2ccccc2)c1	2.56% (inactive)	–
O=C1NC(c2cc3c(cc2Cl)OCO3)Oc2ccccc21 (configuration not stated)	–	31.6 µM (active)
CSCC[C@H](NC(=O)NCCc1ccc(F)cc1)C(=O)O	7.27% (inactive)	–
CSc1cccc(NC(=O)CSc2ccccc2)c1	-27.3% (inactive)	–
COc1cccc(-c2nc(Nc3ccncc3)c3ccccc3n2)c1	5.41% (inactive)	–
CCN(CC)S(=O)(=O)N1CCC(C(=O)NC(C)CCc2ccccc2)CC1 (configuration not stated)	-6.36% (inactive)	–
O=C(CCCOc1ccccc1)Nc1cccc(C(=O)O)c1	-10.7% (inactive)	–

Structure (SMILES)	activity change, negative = inhibition	Potency
COC(CCN(C)C)(c1ccccc1)c1ccccc1	12.6% (inactive)	–
CC[C@@H]1Cc2cc(O)ccc2C2=C1c1ccc(O)cc1C[C@H]2CC	–	25.1 µM (active)
CC12CN3CC(C)(CN(C1)C3c1ccc(Cl)cc1Cl)C2=O (configuration not stated)	4.79% (inactive)	–
COc1ccc(C2CC(c3ccccc3)Nc3ncnn32)cc1 (configuration not stated)	1.31% (inactive)	–
O=C(Nc1cccc(F)c1)c1ccc(S(=O)(=O)N2CCCC2)cc1	1.79% (inactive)	–
COc1ccc(-c2oc3cc(OC)ccc3c2C(=O)c2ccc(C#N)cc2)cc1	-2.67% (inactive)	–
CCn1c2c(c3ccc(OC)cc31)CCCC2=O	–	25.1 µM (active)
O=C1CCc2cc(S(=O)(=O)N3CCC(C(=O)NCc4ccccc4Cl)CC3)ccc2N1	-0.8% (inactive)	–
CCCN(C/C=C\I)[C@@H]1CCc2cccc(O)c2C1	-5.72% (inactive)	–
CCOC(=O)CSc1nnc(-c2ccco2)n1C	2.61% (inactive)	–
c1ccc2[nH]c(-c3nc4ccccc4[nH]3)nc2c1	–	25.1 µM (active)
COc1ccc2oc(=O)c(C(=O)N3CCN(c4ccccc4F)CC3)cc2c1	–	25.1 µM (active)
COC(=O)C1=C(C)N(C)C(C)=C(C(=O)OC)C1c1cccc(Br)c1	-5.98% (inactive)	–
O=C(NCc1ccccn1)c1c(O)c2c([nH]c1=O)CCCC2	-2.63% (inactive)	–
CCC(=O)Nc1ccc2c(c1)nc(CCN1CCN(C)CC1)n2C	5.81% (inactive)	–
CCOC(=O)CSc1nc2c(c(=O)n(C)c(=O)n2C)n1Cc1ccccc1F	3.77% (inactive)	–
N#CC1=C(N)Oc2cc(O)ccc2C1C1CCCCC1 (configuration not stated)	-8.01% (inactive)	–
Cn1cccc1C(=O)Nc1nccs1	1.39% (inactive)	–
CC1CCCC(C)N1CCCNC(=O)c1cc2c(=O)n(C)c3ccccc3c2n1C (configuration not stated)	–	31.6 µM (active)

Source: PubChem BioAssay AID893 (National Center for Advancing Translational Sciences (NCATS), 2007)
